From PubChem BioAssay (NCATS)
Inconclusive results are not listed. Active and inactive are the calls of the source. Unless noted, calls come from the whole dose curve; as a rule, active = well fitted curve in the direction sought with a large enough effect; inconclusive = small, poorly fitted or top-dose-only effect, or another doubt; inactive = no such curve, though single readings can be large; an effect the other way counts as inactive or inconclusive.

How the values were obtained:
[1] = Validation of Assay for Modulators of Lamin A Splicing (AID 1459; active = well fitted curve in the direction sought with a large enough effect in the signal ratio; the % refers to the signal ratio;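 note: cells exposed to compound for two days before reading; 0% is about no effect; ratio rise marks activators and ratio drop marks inhibitors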)
Method in brief: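 Splicing correction is reported by an EGFP-containing lamin A minigene in stably transfected S3 HeLa cells, while DsRed2 controls for viability and nonspecific signal. Cells are exposed to compounds for 48 hrs before the GFP over RFP ratio is taken.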

[2] = target: DNA repair nuclease/redox regulator APEX1 (Homo sapiens) (UniProt P27695); test: qHTS Validation Assay for Inhibitors of the Human Apurinic/apyrimidinic Endonuclease 1 (APE1) (AID 1705; note: potency is the fitted concentration of half-maximal effect;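 for activity change, negative = inhibition: TAMRA fluorescence gain over two minutes as APE1 cuts a quenched THF abasic duplex; % is set by controls: 0 for no effect and ±100 for the full control effect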)
Sequence of DNA repair nuclease/redox regulator APEX1 (Homo sapiens) (P27695 whole entry, looked up): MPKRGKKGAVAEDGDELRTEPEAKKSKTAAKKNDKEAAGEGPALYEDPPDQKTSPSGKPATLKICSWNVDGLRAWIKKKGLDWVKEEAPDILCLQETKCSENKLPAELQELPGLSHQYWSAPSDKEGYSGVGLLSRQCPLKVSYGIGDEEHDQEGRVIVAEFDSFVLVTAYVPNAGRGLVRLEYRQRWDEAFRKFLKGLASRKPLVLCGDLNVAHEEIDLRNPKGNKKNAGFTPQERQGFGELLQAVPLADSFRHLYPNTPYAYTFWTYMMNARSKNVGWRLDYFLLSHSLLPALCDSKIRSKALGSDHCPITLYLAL
Method in brief: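 Endonuclease activity of human APE1 is followed as dequenching when the enzyme incises a tetrahydrofuran abasic site in a short duplex labelled 5'-TAMRA/3'-BHQ-2 (50 nM final), after 15 min enzyme–compound preincubation at room temperature.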

[3] = Counterscreen for APE1 Inhibitors: Fluorescent Dye Displacement Validation Assay (AID 1707); note: potency is the fitted concentration of half-maximal effect;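 for activity change, negative = inhibition: plate controls were ThO with dsDNA and no compound for no effect and ThO without dsDNA for full effect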
Method in brief: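 Counterscreen flags promiscuous DNA binders: compounds displacing ThO from duplex DNA (abasic THF site, 50 nM) reduce 540 nm emission (480 nm excitation). ThO 250 nM final; Tris-HCl pH 7.5 with NaCl, MgCl2 and Tween-20.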

[4] = target: Endonuclease 4 (Escherichia coli (strain K12)) (UniProt P0A6C1); test: Counterscreen for APE1 Inhibitors: qHTS Validation Assay for Inhibitors of Endonuclease IV (AID 1708); note: % is set by controls: 0 for no effect and ±100 for the full control effect
Method in brief: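 Enzyme (2 nM) + compound, 15 min RT; add 50 nM TAMRA/BHQ-2 THF-site dsDNA; kinetic read ex525/em598, 3 reads/60 s; activity = read 3 − read 1. Buffer Tris pH 7.5, 50 mM NaCl, 2 mM MgCl2, DTT, Tween-20.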

[5] = target: Alpha-galactosidase A (Homo sapiens) (UniProt P06280); test: Counterscreen for Glucocerebrosidase Inhibitors: qHTS Assay for Human alpha-Galactosidase at pH 4.5 (AID 992); note: 0% is about no effect
Sequence of Alpha-galactosidase A (Homo sapiens) (P06280 whole entry, looked up): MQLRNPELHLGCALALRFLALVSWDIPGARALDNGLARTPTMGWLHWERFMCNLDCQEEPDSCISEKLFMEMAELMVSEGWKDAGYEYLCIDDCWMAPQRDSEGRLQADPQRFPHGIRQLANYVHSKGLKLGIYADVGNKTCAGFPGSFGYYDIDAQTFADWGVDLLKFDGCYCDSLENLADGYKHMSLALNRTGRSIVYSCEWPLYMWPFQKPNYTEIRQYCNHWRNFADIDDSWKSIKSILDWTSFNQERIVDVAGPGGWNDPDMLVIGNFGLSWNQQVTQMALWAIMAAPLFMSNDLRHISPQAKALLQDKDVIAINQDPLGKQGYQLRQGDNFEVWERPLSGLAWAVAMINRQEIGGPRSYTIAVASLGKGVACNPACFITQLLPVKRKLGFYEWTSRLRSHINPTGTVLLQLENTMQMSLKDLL
Method in brief: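 Fluorogenic 1536-well qHTS at pH 4.5 (citrate, Tween-20): 2 nM enzyme, 80 uM 4-MU-alpha-galactoside, 20 min room temperature, NaOH/glycine stop. Titration 0.7 nM to 77 uM, data normalized to no-enzyme and full-activity controls, Hill-fitted AC50.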

[6] = target: alpha-glucosidase (Oryza sativa, rice) (UniProt Q653V4); test: Counterscreen for Glucocerebrosidase Inhibitors: qHTS Assay for Rice alpha-Glucosidase at pH 5.0 (AID 997);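 note: 0% = full activity with enzyme and -100% = basal without enzyme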
Method in brief: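 Endpoint fluorogenic assay at pH 5.0: compounds (0.7 nM to 77 uM) titrated against 4 nM rice enzyme and 400 uM 4-MU-alpha-glucoside for 20 min at room temperature; NaOH/glycine stop, read ex 365/em 440 nm, Hill-fitted AC50.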

[7] = target: Alpha-galactosidase (Coffea arabica) (UniProt Q42656); test: Counterscreen for Glucocerebrosidase Inhibitors: qHTS Assay for Coffee Bean alpha-Galactosidase at pH 5.9 (AID 998);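 note: plate controls were uninhibited enzyme for no effect and no-enzyme basal signal for full effect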
Sequence of Alpha-galactosidase (Coffea arabica) (Q42656 whole entry, looked up): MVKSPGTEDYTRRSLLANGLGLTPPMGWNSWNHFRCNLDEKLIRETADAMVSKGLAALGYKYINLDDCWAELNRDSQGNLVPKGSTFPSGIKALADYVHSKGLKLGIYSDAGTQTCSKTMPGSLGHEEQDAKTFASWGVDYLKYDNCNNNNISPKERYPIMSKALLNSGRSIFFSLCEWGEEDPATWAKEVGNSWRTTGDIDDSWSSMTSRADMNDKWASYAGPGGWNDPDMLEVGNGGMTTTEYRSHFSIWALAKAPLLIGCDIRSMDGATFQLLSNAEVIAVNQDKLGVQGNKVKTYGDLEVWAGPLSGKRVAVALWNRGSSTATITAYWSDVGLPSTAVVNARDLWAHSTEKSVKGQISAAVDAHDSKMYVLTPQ
Method in brief: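 In 50 mM citric acid pH 5.9 with 0.005% Tween-20, coffee bean enzyme hydrolyses 80 uM 4-MU alpha-D-galactopyranoside over 20 min at RT. Activity is normalized to controls; AC50 comes from Hill-modelled concentration-response data.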

[8] = Cell Viability - LYMP2-007 (AID 979);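 note: potency is the fitted concentration of half-maximal effect; cells exposed to compound for 24 h before reading; nearly all actives have a fitted effect of over 60% in size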
Method in brief: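 Cells are seeded at 2500 per well and rested 5 hr. Compounds are then added over a concentration series for 24 hr at 37 C. CellTiter-Glo is added for 30 min at room temperature before luminescence reading.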

[9] = Cell Viability - LYMP2-010 (AID 981);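 note: potency is the fitted concentration of half-maximal effect; cells exposed to compound for 24 hours at 37 °C; nearly all actives have a fitted effect of over 55% in size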
Method in brief: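 Steps: seed 2500 LYMP2-010 cells per well; incubate 5 hr at 37 C; add compound; incubate 24 hr at 37 C; add CellTiter-Glo, wait 30 min at room temperature; read luminescence. Concentration-response fitted to Hill equation for AC50.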

[10] = Cell Viability - LYMP2-012 (AID 982);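 note: cellular ATP by luciferase luminescence where a drop means cytotoxicity; potency is the fitted concentration of half-maximal effect; cells exposed to compound for one day before reading; nearly all actives have a fitted effect of over 55% in size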
[11] = Cell Viability - LYMP2-014 (AID 983);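 note: cells exposed to compound for 24 h at 37 °C; plate controls were DMSO only for no effect and 92 µM tetraoctylammonium bromide for full effect; nearly all actives have a fitted effect of over 50% in size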
Method in brief: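 Cells are plated at 2500/well and left 5 hr at 37 C. Compounds are added across a concentration range and incubated 24 hr at 37 C in complete medium. CellTiter-Glo is added, and luminescence is read after 30 min at room temperature.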

[12] = Cell Viability - LYMP2-022 (AID 987); note: potency is the fitted concentration of half-maximal effect; nearly all actives have a fitted effect of over 55% in size
Method in brief: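 Cells were seeded at 2500 per well, rested 5 hr at 37 C, and treated with titrated compounds for 24 hr at 37 C. Cellular ATP was then quantified by luciferase luminescence, and AC50 values were derived from Hill-modelled concentration-response curves.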

[13] = Cell Viability - LYMP2-024 (AID 988); note: potency is the fitted concentration of half-maximal effect; nearly all actives have a fitted effect of over 60% in size
Method in brief: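 qHTS cytotoxicity, human lymphoblastoid line, complete medium; 24 h cpd treatment, 37 C; CellTiter-Glo ATP luminescence readout; tetraoctylammonium bromide positive control; AC50 via Hill fit.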

[14] = Cell Viability - LYMP2-026 (AID 989);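 note: cells exposed to compound for 24 h at 37 °C; % is set by controls: 0 for no effect and ±100 for the full control effect; nearly all actives have a fitted effect of over 50% in size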
Method in brief: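 Cells are seeded at 2500 per well and held 5 hr at 37 C. Compounds are added in concentration series for 24 hr, then CellTiter-Glo reagent is applied and luminescence read.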

[15] = Cell Viability - LYMP1-002 - Assay at 24 hr (AID 993); note: % is set by controls: 0 for no effect and ±100 for the full control effect
Method in brief: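 Acute toxicity is measured as concentration-dependent loss of cellular ATP in a human lymphoblastoid line (Coriell LYMP1-002) after 24 h treatment in complete medium. ATP is quantified by luciferase luminescence and AC50 derived by Hill modelling.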

[16] = Cell Viability - LYMP1-002 - Assay at 40 hr (AID 994);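 note: 0% = DMSO only and full inhibition = 92 µM tetraoctylammonium bromide; nearly all actives have a fitted effect of over 60% in size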
Method in brief: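 Cells are plated at 2500 per well and rested 5 hr at 37 C. Compounds are added and incubated 40 hr at 37 C. CellTiter-Glo reagent is added for 30 min at room temperature before luminescence is read.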

[17] = qHTS Assay for Lipid Storage Modulators (AID 1519; calls by dose curve; for activity change, negative = inhibition: % is set by controls: 0 for no effect and ±100 for the full control effect); details: Drosophila S3 cells, BODIPY lipid droplet/cell ratio, laser cytometry, cells loaded with oleic acid
Method in brief: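 Cells seeded at 5,000 per well were treated with compounds over a concentration series and loaded with oleic acid (400 uM, as added). Lipid droplet fluorescence (488 nm excitation, 500-530 nm channel) was read by laser-scanning cytometry and normalized to 20 uM Triacsin C.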

[18] = measured here: cell count channel max response
[19] = measured here: lipid channel max response

C[N+]1(C)CCOC(O)(c2ccc(-c3ccc(C4(O)C[N+](C)(C)CCO4)cc3)cc2)C1 (stereo not given)
inactive: outcome [1] | Potency [2] | Potency [3] | Potency [4]

CO[C@H]1CC=C2CCN3CCC4=C(CC(=O)OC4)[C@]23C1
inactive: outcome [1] | Potency [2] | Potency [3]

O=P(O)(O)C(Cl)(Cl)P(=O)(O)O
inactive: outcome [5] | outcome [6] | outcome [7] | outcome [1] | Potency [2] | Potency [3]

N[C@@]1(C(=O)O)CC[C@@H](C(=O)O)C1
inactive: outcome [1] | Potency [3] | Potency [4]

CCCN(CCC)[C@H]1CCc2c(F)ccc(O)c2C1
inactive: outcome [5] | outcome [6] | outcome [7] | outcome [1] | Potency [3] | Potency [4]

CCCN1CCCC2Cc3[nH]ncc3CC21 (stereo not given)
inactive: outcome [1] | Potency [3] | Potency [4]

CC(N)Cc1c[nH]c2ccc(O)cc12 (stereo not given)
inactive: outcome [1] | Potency [3] | Potency [4]

C[C@H](Cc1ccc2c(c1)OC(C(=O)O)(C(=O)O)O2)NC[C@H](O)c1cccc(Cl)c1
inactive: outcome [1] | Potency [2] | Potency [3] | Potency [4]

OC1CCCCC1N1CCC(c2ccccc2)CC1 (stereo not given)
inactive: outcome [1] | Potency [3] | Potency [4]

COc1ccc2c(c1)[C@@]13CCCC[C@H]1[C@@H](C2)NCC3
inactive: outcome [1] | Potency [2] | Potency [3] | Potency [4]

Oc1ccc2c3c1O[C@H]1c4[nH]c5ccccc5c4C[C@@]4(O)C(C2)N(CC2CC2)CCC314 (stereo not given in full)
inactive: outcome [1] | Potency [2] | Potency [3] | Potency [4]

CC(Cc1ccc(OCC(=O)O)cc1)NCC(O)c1cccc(Cl)c1 (stereo not given)
inactive: outcome [1] | Potency [3] | Potency [4]

COC(=O)N1CCN(C(=O)Cc2ccc(Cl)c(Cl)c2)C(CN2CCCC2)C1 (stereo not given)
inactive: outcome [1] | Potency [2] | Potency [3] | Potency [4]

N#CC(C#N)=Cc1cc(O)c(O)c(O)c1
inactive: outcome [5] | outcome [6] | outcome [7] | outcome [1] | Potency [2] | Potency [3] | Potency [4]

O=[N+]([O-])c1cc(O)c(O)c([N+](=O)[O-])c1
inactive: outcome [5] | outcome [6] | outcome [7] | outcome [1] | Potency [2] | Potency [3] | Potency [4]

C[Se]C[C@H](N)C(=O)O
inactive: outcome [1] | Potency [3] | Potency [4]

NNC(=O)c1ccc(O)cc1
inactive: outcome [5] | outcome [6] | outcome [7] | outcome [1] | Potency [2] | Potency [3]

CP(=O)(O)C1=CCNCC1
inactive: outcome [5] | outcome [6] | outcome [7] | outcome [1] | Potency [3] | Potency [4]

NCCCP(=O)(O)O
inactive: outcome [5] | outcome [6] | outcome [7] | outcome [1] | Potency [2] | Potency [3] | Potency [4]

C#CCN[C@H](C)Cc1ccccc1
inactive: outcome [1] | Potency [2] | Potency [3] | Potency [4]

O=c1c2ccccc2[se]n1-c1ccccc1
inactive: outcome [5] | outcome [6] | outcome [1] | Potency [2] | Potency [3] | Potency [4]

O=C1C=CC(=O)C=C1
active: Potency [8] 50.1 µM | Potency [9] 39.8 µM | Potency [10] 39.8 µM | Potency [12] 39.8 µM | Potency [13] 31.6 µM | Potency [2] 14.1 µM
inactive: Potency [11] | Potency [14] | outcome [5] | Potency [15] | Potency [16] | outcome [6] | outcome [7] | outcome [1] | Potency [3] | Potency [4]

c1ccc2cc(CC3=NCCN3)ccc2c1
inactive: outcome [5] | outcome [6] | outcome [7] | outcome [1] | Potency [2] | Potency [3] | Potency [4]

Ic1ccccc1CNC1C2CCN(CC2)C1C(c1ccccc1)c1ccccc1 (stereo not given)
inactive: outcome [1] | Potency [2] | Potency [3] | Potency [4]

CCOC(=O)c1ncn2c1[C@@H]1CCCN1C(=O)c1cc(OC)ccc1-2
inactive: outcome [1] | Potency [2] | Potency [3] | Potency [4]

CCCN(CCC)CCc1c[nH]c2ccc(C(N)=O)cc12
inactive: outcome [5] | outcome [6] | outcome [7] | outcome [1] | Potency [2] | Potency [3] | Potency [4]

CC(C)(C)c1o[nH]c(=O)c1CC(N)C(=O)O (stereo not given)
inactive: outcome [1] | Potency [3]

COc1cc(CC(C)N)c(OC)cc1I (stereo not given)
inactive: outcome [1] | Potency [3]

O=S1(=O)N(CCN2CC=C(c3c[nH]c4cc(F)ccc34)CC2)c2cccc3c2N1CCC3
inactive: outcome [5] | outcome [6] | outcome [7] | outcome [1] | Potency [2] | Potency [3]

CN(N=O)c1cc(O)ccc1O
active: Potency [2] 1.41 µM | Potency [3] 14.1 µM
inactive: outcome [5] | outcome [6] | outcome [7] | outcome [1] | Potency [4]

NC(C(=O)O)c1cc(=O)[nH]o1 (stereo not given)
inactive: outcome [1] | Potency [3] | Potency [4]

O=C(O)c1cc[c]([Hg][Cl])cc1
inactive: outcome [5] | outcome [6] | outcome [1] | Potency [2] | Potency [3] | Potency [4]

O=C1CC[C@@]2(O)C3Cc4ccc(O)c5c4C2(CCN3CC2CC2)[C@H]1O5 (stereo not given in full)
inactive: outcome [1] | Potency [2] | Potency [3] | Potency [4]

O=S(=O)(O)c1cc(O)ccc1O
inactive: activity change, negative = inhibition ([17]; at 25.7 µM (top of the series)) 1.28%
11.8%: max response [17, 18]
12.6%: max response [17, 19]

NC(=O)c1ccc(OCC(O)CN2CC=C(c3ccc(F)cc3)CC2)cc1 (stereo not given)
-43.3%: max response [17, 18]
-42.5%: max response [17, 19]
inactive: activity change, negative = inhibition ([17]; at 57.5 µM (top of the series)) -3.69% | Potency [2] | Potency [3] | Potency [4]

C=CCN1CCC23c4c5ccc(O)c4O[C@H]2C(=O)CC[C@@]3(O)C1C5 (stereo not given in full)
inactive: Potency [2] | Potency [3] | Potency [4]

O=[N+]([O-])c1ccc2nc(N3CCNCC3)ccc2c1
28.4%: max response [17, 18]
inactive: outcome [5] | outcome [6] | outcome [7] | activity change, negative = inhibition ([17]; at 57.5 µM (top of the series)) 0.42% | Potency [2] | Potency [3] | Potency [4]
27.7%: max response [17, 19]
